PLK1 PBD block: blocks phosphopeptide binding to human PLK1 polo-box domain. P53350. Plk1 PBD binding of FITC phosphopeptide, fluorescence polarization. Potency, µM, inactives show max response, negative = inhibition, hits mostly inhibitors. hit rate 2.8% among 360,000; note: series mostly up to about 57 µM; % is set by controls: 0 for no effect and ±100 for the full control effect; nearly all actives have a fitted effect of over 65% in size
BAZ2B block: blocks human BAZ2B. Q9UIF8. AlphaScreen BAZ2B-H3K14Ac peptide displacement. Potency, µM (top dose mostly 114 µM), for inactives: top-dose activity change, negative = inhibition, hits mostly inhibitors. hit rate 4.4% among 360,000. AID 504333; note: % is set by controls: 0 for no effect and ±100 for the full control effect; nearly all actives have a fitted effect of over 60% in size
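Multi-concentration screen (max 110 uM) measuring displacement of acetylated histone H3 peptide from BAZ2B by AlphaScreen, using 50 nM protein, 50 nM peptide and 10 ug/mL streptavidin donor plus Ni-chelate acceptor beads.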
12-LOX inh: ALOX12 (human) lipoxygenase inhibition | purified 12hLO, xylenol orange hydroperoxide absorbance | hit rate 1.1% among 580,000 | Potency, µM (series often up to 108 µM), without a hit: top-dose activity change, negative = inhibition, hits mostly inhibitors | P18054; note: % is set by controls: 0 for no effect and ±100 for the full control effect
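Purified human 12hLO (150 nM final) in 25 mM Hepes, 0.01% Triton X-100, pH 7.0 was preincubated 15 min at room temperature with compound. Then 40 uM arachidonic acid was added, 30 min. Hydroperoxide was read by Fe-XO absorbance ratio 573/405 nm.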
HP1b chromo inh: inhibitors of HP1-beta chromodomain binding to methylated histone tails. P83916. AlphaScreen HP1-beta / biotin-H3K9me3 peptide binding. Potency, µM (titrated, usually from 114 µM), without a hit: at the top dose activity change, negative = inhibition, usual class: inhibitors. hit rate 0.56% among 390,000; note: nearly all actives have a fitted effect of over 70% in size
Target sequence (P83916 whole entry, looked up): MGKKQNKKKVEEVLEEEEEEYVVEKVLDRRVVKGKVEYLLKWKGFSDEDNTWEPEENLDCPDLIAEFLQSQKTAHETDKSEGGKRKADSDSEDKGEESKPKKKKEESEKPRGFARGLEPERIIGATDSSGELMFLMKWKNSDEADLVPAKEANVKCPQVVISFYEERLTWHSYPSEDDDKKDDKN
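AlphaScreen: HP1-beta (50 nM) preformed 30 min with biotin-H3(1-18)K9me3 peptide (50 nM) in PBS pH 7.4, 0.01% Tween-20. Compound added for 30 min at RT, then streptavidin donor/nickel chelate acceptor beads (10 ug/mL) for 30 min.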
JMJD2A Tudor inh: blocks the human JMJD2A Tudor domain | O75164 | hit rate 4.4% among 390,000 | AlphaScreen JMJD2A-Tudor / H3K4me3 peptide binding | Potency, µM (titrated, usually from 114 µM), for the others: at the highest dose activity change, negative = inhibition, actives largely listed as inhibitors; note: % is set by controls: 0 for no effect and ±100 for the full control effect; nearly all actives have a fitted effect of over 50% in size
G9a inh: G9a (human) methyltransferase inhibition; Q96KQ7; hit rate 8.8% among 350,000; AID 504332; Potency, µM (series often up to 102 µM), inactives show at the top dose activity, negative = inhibition, actives largely listed as inhibitors; G9a H3K9 monomethylation, AlphaScreen, 2 h; note: % is set by controls: 0 for no effect and ±100 for the full control effect; nearly all actives have a fitted effect of over 75% in size
Target sequence (Q96KQ7 913-1193 limits assumed): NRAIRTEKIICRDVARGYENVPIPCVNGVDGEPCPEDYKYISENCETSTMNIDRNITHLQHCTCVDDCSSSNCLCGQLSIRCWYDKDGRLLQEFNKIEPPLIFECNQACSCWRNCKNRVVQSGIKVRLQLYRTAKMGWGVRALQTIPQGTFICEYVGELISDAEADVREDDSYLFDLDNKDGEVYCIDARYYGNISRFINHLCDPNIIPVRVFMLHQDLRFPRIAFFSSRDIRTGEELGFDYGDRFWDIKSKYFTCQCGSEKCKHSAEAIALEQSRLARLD
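Readings reflect AlphaScreen signal from monomethyl-H3K9 antibody detection. HMT at 20 nM; substrate b-H3K9 500 nM; cofactor SAM 20 uM; 2 h RT reaction; compounds tested as titrations in qHTS with 15 min preincubation.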
Numbers without * were called inactive; [ ] = dose if it differs, or a comment. The list is not random: actives were taken first. Their share in the collection is about 9%. Calls come from the whole dose curve; as a rule, active = well fitted curve in the direction sought with a large enough effect; inconclusive = small, poorly fitted or top-dose-only effect, or another doubt; inactive = no such curve, though single readings can be large; an effect the other way counts as inactive or inconclusive. Potency is the fitted concentration of half-maximal effect.

What do the screens show for `Cc1ccc2c(NC(=O)c3ccco3)cccc2n1`?
PLK1 PBD block: -7%; BAZ2B block: -12%; 12-LOX inh: -25%; HP1b chromo inh: 39%; JMJD2A Tudor inh: -23%; G9a inh: 50µM*

Results for CCOC(=O)[C@]12CCC=C1N(Cc1ccc3c(c1)OCO3)C(=O)[C@H](CC(=O)NCCCN1CCCC1=O)C2 ?
PLK1 PBD block: -3%; 12-LOX inh: 2%

How did COc1ccc(-n2c(Cc3cccn3C)nnc2SCC(=O)N2CCCC2)cc1 do in these assays?
PLK1 PBD block: 1%; BAZ2B block: -6%; 12-LOX inh: 221%; HP1b chromo inh: 39%; JMJD2A Tudor inh: -21%; G9a inh: 45µM*

How did Cc1ccc(NC(=O)N2CCN(C(=O)c3ccco3)CC2)cc1Cl do in these assays?
PLK1 PBD block: -9%; BAZ2B block: 1%; 12-LOX inh: -12%; HP1b chromo inh: 26%; JMJD2A Tudor inh: -14%; G9a inh: 12%

How did CN(C)c1cccc2c1c(NC(=O)Nc1ccccc1)nn2C do in these assays?
PLK1 PBD block: -26%; BAZ2B block: -33%; 12-LOX inh: inconclusive; HP1b chromo inh: 10%; JMJD2A Tudor inh: inconclusive; G9a inh: 35µM*

How did COc1ccccc1NC(=O)CN1C(=O)COc2ccc(S(=O)(=O)N3CCCCCC3)cc21 do in these assays?
PLK1 PBD block: 30µM*; BAZ2B block: -5%; 12-LOX inh: 15%; HP1b chromo inh: 3%; JMJD2A Tudor inh: inconclusive; G9a inh: 14%

Results for COCCNC(=O)[C@@H]1C[C@H](Oc2cccnc2)CN1C(=O)CC1CCCCC1 ?
12-LOX inh: 25%

What do the screens show for `O=C1COCCN1`?
HP1b chromo inh: 24%; JMJD2A Tudor inh: -10%

Results for CCCCn1nnc(NC(=O)c2ccco2)n1 ?
PLK1 PBD block: -10%; BAZ2B block: -3%; 12-LOX inh: -3%; HP1b chromo inh: 48%; JMJD2A Tudor inh: -25%; G9a inh: 11%[59 µM]

Results for O=C(NNc1ccccc1[N+](=O)[O-])Nc1cccc(Cl)c1 ?
PLK1 PBD block: 21µM*; BAZ2B block: 89µM*; 12-LOX inh: inconclusive; HP1b chromo inh: -20%[57 µM]; JMJD2A Tudor inh: inconclusive; G9a inh: -143%[59 µM]

What do the screens show for `CCN(CC)CCN1C(=O)C(=O)/C(=C(/O)c2ccc3c(c2)CC(C)O3)C1c1ccc(OC)cc1` (configuration not stated)?
PLK1 PBD block: 1%; BAZ2B block: -23%; 12-LOX inh: inconclusive; HP1b chromo inh: 9%; JMJD2A Tudor inh: inconclusive; G9a inh: 50µM*

Results for COc1ccc(/C=C/C(=O)OCC(=O)Nc2ccc(Cl)c(S(=O)(=O)N(C)C)c2)cc1OC ?
PLK1 PBD block: -13%; BAZ2B block: -3%; 12-LOX inh: 0.79µM*; HP1b chromo inh: -4%; JMJD2A Tudor inh: inconclusive; G9a inh: 12%[59 µM]

What do the screens show for `O=C(O)c1cccc(C(=O)O)n1`?
BAZ2B block: -3%; 12-LOX inh: -28%[176 µM]; G9a inh: inconclusive

What do the screens show for `COc1ccc(C2=NN(C(=O)CCC(=O)O)C(c3ccc(OC)cc3)C2)cc1` (configuration not stated)?
PLK1 PBD block: -1%; BAZ2B block: 4%; 12-LOX inh: -5%; HP1b chromo inh: 37%; JMJD2A Tudor inh: -18%

Results for Cc1ccc([N+](=O)[O-])cc1S(=O)(=O)NCCc1cn2ccccc2n1 ?
PLK1 PBD block: -15%; BAZ2B block: -23%; 12-LOX inh: 3%; HP1b chromo inh: 29%; JMJD2A Tudor inh: -15%

What do the screens show for `COc1ccccc1-c1ccnc(N[C@H]2CO[C@H]3[C@@H]2OC[C@@H]3NS(=O)(=O)c2ccc3ccccc3c2)n1`?
12-LOX inh: -3%

Assay outcomes (PubChem BioAssay)
